Over roughly 39,000 sequences, “fluorescence intensity (a.u.)” has its median near 4,300; the highest 2% begin near 39,000. The sample as a whole holds a higher share of the highest values than the screen did.
Biological target: T1, OsSMF1 (Oryza sativa, UniProt Q6ZLB0 1-436)
T1 sequence: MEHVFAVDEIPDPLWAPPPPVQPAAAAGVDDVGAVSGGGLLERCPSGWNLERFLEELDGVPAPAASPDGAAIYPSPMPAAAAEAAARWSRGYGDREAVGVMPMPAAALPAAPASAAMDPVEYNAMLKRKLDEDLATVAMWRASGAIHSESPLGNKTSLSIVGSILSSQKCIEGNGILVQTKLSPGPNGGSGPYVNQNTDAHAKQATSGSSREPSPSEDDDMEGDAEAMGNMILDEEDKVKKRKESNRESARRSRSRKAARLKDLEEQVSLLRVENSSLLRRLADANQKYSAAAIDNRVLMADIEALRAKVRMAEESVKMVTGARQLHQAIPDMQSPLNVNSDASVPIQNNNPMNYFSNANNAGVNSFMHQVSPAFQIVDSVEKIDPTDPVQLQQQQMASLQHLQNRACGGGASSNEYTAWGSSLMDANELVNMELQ
Assay: protein-binding microarray (RPBM); PBS, 2% BSA, 51.3 ng/ul salmon testes DNA, 50 uM zinc acetate, 200 nM TF, 25 C, 1 h; high values mean tight binding
Conditions: protein: recombinant; tags: N-terminal polyhistidine and DsRed monomer fusion (pET32a); chain copies: 2; label: CyDye5-dUTP incorporated in the synthesized complementary strand; 3' TTTTT single-stranded linker to array surface; dsDNA, one strand shown
How it was run: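 Transcription factors, each fused N-terminally to a polyhistidine tag and DsRed, were expressed in E. coli BL21-CodonPlus and purified on Ni–NTA. A custom Agilent array was made double-stranded by primer extension with Cy5-dUTP and blocked with 2% BSA. It was incubated with 200 nM protein in PBS, 2% BSA, salmon testes DNA and 50 µM zinc acetate at 25 °C for 1 h, then washed. The binding signal is per-feature fluorescence intensity (arbitrary units) read on an Axon 4000B scanner.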

| Sequence | binding signal |
| --- | --- |
| ATAAAGACCTAGTCAATGGAGTGCCACGTAGGCACCACGTCGGAGTCACCTAGTGCAG | 39000 fluorescence intensity (a.u.) |
| AAATCCGCCCTCGCCTCGCCCCGATCGATCCCCTCGATTCCGGAGTCACCTAGTGCAG | 3810 fluorescence intensity (a.u.) |
| ACCGACGTTTAATCCCTGAGAGCCAGCCGTTGGCTGTGTACGGAGTCACCTAGTGCAG | 65500 fluorescence intensity (a.u.) |
| ATGACGATGGTTAATCCAAATAACATATTGGCCCGGGTTCCGGAGTCACCTAGTGCAG | 49900 fluorescence intensity (a.u.) |
| TTGTGGTACGATACTAGTACTACTAGTAGACTAGTAGCAGCGGAGTCACCTAGTGCAG | 3260 fluorescence intensity (a.u.) |
| GAGAATTCTCCACGAAAAGAGGAGAACGAACCACATCAAACGGAGTCACCTAGTGCAG | 3380 fluorescence intensity (a.u.) |
| GCCCACATCCATCCCGTCACCCGCCCACTCGCCGTCGCACCGGAGTCACCTAGTGCAG | 3490 fluorescence intensity (a.u.) |
| GCAATGCATTTCAAATTCAGGACCCCATAGAGAAATCAACCGGAGTCACCTAGTGCAG | 29200 fluorescence intensity (a.u.) |
| TTAATAGTATAGTAAGCAATTGTTGTATGAATTGGCTATTCGGAGTCACCTAGTGCAG | 27200 fluorescence intensity (a.u.) |
| TTATATATCCCTGATAGCTGATTAGTTGGCACATCAGCATCGGAGTCACCTAGTGCAG | 3210 fluorescence intensity (a.u.) |
| GAAACTCTAAATCTGCCATTACCCCAAGTACATCATTAGTCGGAGTCACCTAGTGCAG | 3310 fluorescence intensity (a.u.) |
| CTCAAAGCATTATAAAACTTGCTGGCTTTGTCCCCTTCATCGGAGTCACCTAGTGCAG | 3250 fluorescence intensity (a.u.) |
| CCGTCGCCGGCGGCGGATCGGCCCCACATCACCTCGGCCTCGGAGTCACCTAGTGCAG | 3250 fluorescence intensity (a.u.) |
| TCATCATCAAGACTGAGTCACTGACACGTGTGCACCTATGCGGAGTCACCTAGTGCAG | 27900 fluorescence intensity (a.u.) |
| GAATAGTAACAATTAGTTTTGTGAATTTTGTGAAATACGCCGGAGTCACCTAGTGCAG | 52300 fluorescence intensity (a.u.) |
| CGGCAACAGCGGTGACAACGTGACGACGGGTGACGAGGCGCGGAGTCACCTAGTGCAG | 5320 fluorescence intensity (a.u.) |
| GAACGGAACGCAACGTGCGGAGAGAGAGCGAGAGAGAAGCCGGAGTCACCTAGTGCAG | 30600 fluorescence intensity (a.u.) |
| CGTGGTGGACGGCCTCGACGAGGCGATCTGCCCGGTGGCGCGGAGTCACCTAGTGCAG | 3240 fluorescence intensity (a.u.) |
| AACCTGCTGTCCACTACAACGTCACATTTCAACAAATCCACGGAGTCACCTAGTGCAG | 34200 fluorescence intensity (a.u.) |
| ATGGGGTGGATGCGTCAGAATTTACATAGGCACGGAACGTCGGAGTCACCTAGTGCAG | 5800 fluorescence intensity (a.u.) |
| GCGTGCGCGTCGACGTCGTCACCGCCGTCCACGGCGTAGTCGGAGTCACCTAGTGCAG | 5680 fluorescence intensity (a.u.) |

| Sequence | binding signal |
| --- | --- |
| ATAAGGGCCAGCATGTACGTGACAGTGCCATTCGGGCCCACGGAGTCACCTAGTGCAG | 4850 fluorescence intensity (a.u.) |
| TTATATCGTTTTAATTTCAATTAAACTTTCAATTTTAGTGCGGAGTCACCTAGTGCAG | 48400 fluorescence intensity (a.u.) |
| TCTTCCTCAAAGTAAAATAGAAGCTAGGGCTAAGAGCCCACGGAGTCACCTAGTGCAG | 65100 fluorescence intensity (a.u.) |
| CACGCCAACGCCCAAGCCCACCAACCCAAGTTGAGTCGTGCGGAGTCACCTAGTGCAG | 3360 fluorescence intensity (a.u.) |
| ACCAGGTGGCTACAGCTGGCTAAATACCCAGTCACTACCACGGAGTCACCTAGTGCAG | 3680 fluorescence intensity (a.u.) |
| CAGGGGCATTTCCGTAAACTCCCACGTGGCACAGATACGGCGGAGTCACCTAGTGCAG | 13200 fluorescence intensity (a.u.) |
| CAAGCTCATCAACTTCGTTCGGTCCAAGGTGCGTCAGGGTCGGAGTCACCTAGTGCAG | 3180 fluorescence intensity (a.u.) |
| GAGAGAAGATAGTAGTGGTAGTAGTAGCTGAGCTGTGTCACGGAGTCACCTAGTGCAG | 3360 fluorescence intensity (a.u.) |
| ATTAAGCCCTCAATCGGCACAGGCGAGGAGTTCTCATCACCGGAGTCACCTAGTGCAG | 12000 fluorescence intensity (a.u.) |
| GATAGGCAAAGCTTCGAACTTTGGGCTGAAAACAAATTTTCGGAGTCACCTAGTGCAG | 28400 fluorescence intensity (a.u.) |
| CTCCTTGGCCCGTTTGGTCTCTGTGTGGGTTGGTAAAGACCGGAGTCACCTAGTGCAG | 3330 fluorescence intensity (a.u.) |
| GCTGAGATATAGTTGCCACGTAAGCGCCACGTCAATGCTACGGAGTCACCTAGTGCAG | 33000 fluorescence intensity (a.u.) |
| GTGGGCTTAGACGGCCCAGTCATGACCCTTTCATTTCGTGCGGAGTCACCTAGTGCAG | 3440 fluorescence intensity (a.u.) |
| GGTTGTTCTAACAAATTGTTTATAAAACAATTTGATTTTGCGGAGTCACCTAGTGCAG | 3570 fluorescence intensity (a.u.) |
| ACATCCTATCCCGTGCATTGAATCAGCATTGTACAGCAAACGGAGTCACCTAGTGCAG | 3370 fluorescence intensity (a.u.) |
| CTAGCTTTGAGGTGGAGGTGGTGGTGGAGGAGGAGGAGGACGGAGTCACCTAGTGCAG | 3340 fluorescence intensity (a.u.) |
| GTGTGAGGTTCATGCTGGGCGGTGACGCGACGGCGGAGACCGGAGTCACCTAGTGCAG | 6730 fluorescence intensity (a.u.) |
| TAAAAGCCAAGCACCATCTCGAAGTCTTCTTCCTCCTCCACGGAGTCACCTAGTGCAG | 12500 fluorescence intensity (a.u.) |
| CATAGTTGACTTCCAAGGCAAGACAGATGAGATATGCATTCGGAGTCACCTAGTGCAG | 45500 fluorescence intensity (a.u.) |
| TAGTCCTCCTTGGCTACGGTGTCATAGATCGAGGCCTCCGCGGAGTCACCTAGTGCAG | 50200 fluorescence intensity (a.u.) |
| TTCATCCTATCACATCAAATATTTGGATACATACATGGAGCGGAGTCACCTAGTGCAG | 45500 fluorescence intensity (a.u.) |
